Activity calls are given as the source filed them.
Experiments:
[1] = E. coli DRC41 culture turbidity changes, primary screen, E. coli filamentation inducer project, strain DRC41, OD650, 48 h (AID 1152);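 note: E. coli MC1000 strain DRC41 lacking acrAB efflux pump and sulA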; conditions: E. coli DRC41 (acrAB sulA), higher = more signal, called active from +8 up or from −8 down
[2] = small-molecule binders of probe aLefty1, primary screen, biochemical, small-molecule microarray, 635/667 nm fluorescence (AID 1153); conditions: higher = more signal;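 note: score merges spot fluorescence with signal-to-noise ratio from the scanned slide images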
[3] = PSAC antagonists in infected red cells, primary screen, cell-based, P. falciparum Indochina, OD700, 1 h (AID 1154); conditions: P. falciparum Indochina infected RBC osmotic lysis, higher = more signal, called active from +8 up or from −8 down
[4] = PSAC antagonists in infected red cells, primary screen, cell-based, P. falciparum Indochina, OD700, 2 h (AID 1155);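 note: lysis reports solute entry through the parasite surface anion channel PSAC; channel blockers reduce lysis of infected cells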; conditions: P. falciparum Indochina infected erythrocytes, osmotic lysis OD700; higher = more signal, called active from +8 up or from −8 down
[5] = osmotic lysis modulators in infected erythrocytes, primary screen, PSAC antagonist project, cell-based, P. falciparum Indochina, OD700, 3 h (AID 1156); conditions: higher = more signal, called active from +8 up or from −8 down
[6] = PSAC antagonists in infected red cells, primary screen, cell-based, P. falciparum Indochina, OD700, 18 h (AID 1157); conditions: P. falciparum Indochina infected erythrocytes, osmotic lysis OD700, 18 h; higher = more signal, called active from +8 up or from −8 down
[7] = modulators of S6 phosphorylation in cells, primary screen, cell-based, A549, cytoblot, luminescence, serum-stimulated (AID 1158); conditions: A549 phospho-S6 cytoblot, 5 h, higher = more signal;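 note: serum-stimulated A549 lung adenocarcinoma cells; signal is phosphorylated S6 detected by cytoblot immunostaining with HRP secondary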
[8] = target: NADPH oxidase 2 (Homo sapiens) (UniProt P04839); test: NOX2-dependent H2O2 signal modulators, primary screen, NOX inhibitor project, cell-based, HEK293-NOX2, PMA-stimulated, Amplex Red fluorescence (AID 1159); conditions: 45 min, higher = more signal, called active from +8 up or from −8 down; note: test concentration not given here
NADPH oxidase 2 (Homo sapiens), sequence (P04839 whole entry, looked up): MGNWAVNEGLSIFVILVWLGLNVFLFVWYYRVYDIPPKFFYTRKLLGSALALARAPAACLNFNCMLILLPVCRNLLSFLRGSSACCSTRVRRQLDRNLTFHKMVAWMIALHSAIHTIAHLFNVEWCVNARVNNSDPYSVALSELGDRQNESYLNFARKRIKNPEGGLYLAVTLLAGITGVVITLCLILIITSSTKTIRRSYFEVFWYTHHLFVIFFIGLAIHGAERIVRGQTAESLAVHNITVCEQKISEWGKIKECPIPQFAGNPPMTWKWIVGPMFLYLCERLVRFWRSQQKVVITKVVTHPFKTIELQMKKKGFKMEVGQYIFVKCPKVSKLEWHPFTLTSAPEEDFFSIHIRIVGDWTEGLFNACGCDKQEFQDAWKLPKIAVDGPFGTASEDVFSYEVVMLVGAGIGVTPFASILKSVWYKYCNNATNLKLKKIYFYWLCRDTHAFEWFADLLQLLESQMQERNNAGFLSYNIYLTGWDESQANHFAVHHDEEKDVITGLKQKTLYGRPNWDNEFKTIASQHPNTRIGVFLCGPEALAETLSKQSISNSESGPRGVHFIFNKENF

[9] = target: NADPH oxidase 4 (Homo sapiens) (UniProt Q9NPH5); test: NOX4-dependent H2O2 signal modulators, primary screen, NOX inhibitor project, cell-based, HEK293-NOX4, tetracycline-induced, Amplex Red fluorescence (AID 1160); conditions: 45 min, higher = more signal, called active from +8 up or from −8 down
NADPH oxidase 4 (Homo sapiens), sequence (Q9NPH5 whole entry, looked up): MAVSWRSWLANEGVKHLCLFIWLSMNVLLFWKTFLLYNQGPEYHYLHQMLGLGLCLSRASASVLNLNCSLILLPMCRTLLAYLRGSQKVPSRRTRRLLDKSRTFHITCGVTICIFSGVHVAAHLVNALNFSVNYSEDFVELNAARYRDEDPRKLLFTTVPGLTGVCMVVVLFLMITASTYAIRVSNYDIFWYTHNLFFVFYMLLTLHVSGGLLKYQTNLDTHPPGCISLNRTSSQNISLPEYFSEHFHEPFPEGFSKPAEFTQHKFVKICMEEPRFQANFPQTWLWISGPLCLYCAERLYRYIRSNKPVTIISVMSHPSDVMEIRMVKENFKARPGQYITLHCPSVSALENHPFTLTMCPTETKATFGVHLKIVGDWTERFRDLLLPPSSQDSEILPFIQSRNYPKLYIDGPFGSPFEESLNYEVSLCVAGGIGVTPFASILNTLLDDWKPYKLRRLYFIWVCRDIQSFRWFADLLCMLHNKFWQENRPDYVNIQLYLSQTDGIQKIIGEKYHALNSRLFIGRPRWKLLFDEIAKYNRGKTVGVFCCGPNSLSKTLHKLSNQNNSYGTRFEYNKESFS

[10] = target: NADPH oxidase 5 (Homo sapiens) (UniProt Q96PH1); test: NOX5-dependent H2O2 signal modulators, primary screen, NOX inhibitor project, cell-based, HEK293-NOX5, Amplex Red fluorescence (AID 1161); conditions: HEK293-NOX5, ionomycin, 45 min, higher = more signal
NADPH oxidase 5 (Homo sapiens), sequence (Q96PH1 whole entry, looked up): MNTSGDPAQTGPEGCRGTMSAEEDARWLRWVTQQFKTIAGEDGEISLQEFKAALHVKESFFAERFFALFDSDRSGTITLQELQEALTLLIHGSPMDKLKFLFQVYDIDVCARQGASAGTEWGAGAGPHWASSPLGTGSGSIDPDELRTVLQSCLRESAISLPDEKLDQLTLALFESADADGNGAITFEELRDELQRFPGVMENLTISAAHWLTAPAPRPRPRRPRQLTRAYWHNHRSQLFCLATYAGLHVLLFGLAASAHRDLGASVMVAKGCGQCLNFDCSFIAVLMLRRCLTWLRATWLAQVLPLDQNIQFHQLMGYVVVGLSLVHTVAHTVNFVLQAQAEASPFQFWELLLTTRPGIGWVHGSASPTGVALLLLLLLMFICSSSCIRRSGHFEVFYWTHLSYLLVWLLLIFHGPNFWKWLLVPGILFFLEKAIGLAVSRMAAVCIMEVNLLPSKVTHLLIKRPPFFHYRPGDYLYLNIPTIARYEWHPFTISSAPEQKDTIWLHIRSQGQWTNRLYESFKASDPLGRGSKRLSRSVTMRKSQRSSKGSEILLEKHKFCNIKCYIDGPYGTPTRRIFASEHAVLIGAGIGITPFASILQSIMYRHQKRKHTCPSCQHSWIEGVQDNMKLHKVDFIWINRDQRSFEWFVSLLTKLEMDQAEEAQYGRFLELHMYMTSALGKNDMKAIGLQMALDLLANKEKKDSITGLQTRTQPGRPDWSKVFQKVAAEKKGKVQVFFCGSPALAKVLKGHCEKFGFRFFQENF

[11] = A549 cell viability effects, profiling panel, calcein-AM fluorescence, 48 h, basal (AID 1162); conditions: higher = more signal; note: test concentration not given here
[12] = adipocyte viability effects, profiling panel, cell-based, 3T3-L1 adipocytes, calcein-AM fluorescence, 48 h, basal (AID 1163); conditions: 3T3-L1 adipocytes viability, higher = more signal; note: test concentration not given here
[13] = HepG2 cell viability effects, profiling panel, calcein-AM fluorescence, 48 h, basal (AID 1164); conditions: higher = more signal; note: test concentration not given here
[14] = MM1S cell viability effects, profiling panel, calcein-AM fluorescence, 48 h, basal (AID 1165); conditions: higher = more signal;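 note: viability of MM1S multiple myeloma cells under basal unstimulated conditions; test concentration not given here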
[15] = basal RPMI8226 viability, no added stimulus, profiling panel, cell-based, calcein-AM fluorescence, 48 h, PK04 Diversity Set (AID 1166); conditions: RPMI8226 myeloma viability, higher = more signal;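 note: cells grown under basal conditions without added stimulus; test concentration not given here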
[16] = basal HepG2 mitochondrial membrane potential changes, profiling panel, cell-based, JC-1 fluorescence, 24 h, 100 nL compound (AID 1167); conditions: higher = more signal; note: test concentration not given here
[17] = basal 3T3-L1 adipocyte mitochondrial potential changes, profiling panel, cell-based, JC-1 fluorescence, 3T3-L1 adipocytes, 24 h, 100 nL compound (AID 1168); conditions: JC-1 mitochondrial fluorescence, higher = more signal, called active from +8 up or from −8 down; note: test concentration not given here
[18] = basal RPMI8226 mitochondrial membrane potential changes, profiling panel, cell-based, JC-1 fluorescence, 24 h, 100 nL compound (AID 1169); conditions: RPMI8226 myeloma, JC-1 mitochondrial potential fluorescence, higher = more signal; note: test concentration not given here
[19] = basal MM1S mitochondrial membrane potential changes, profiling panel, cell-based, JC-1 fluorescence, 24 h, 100 nL compound (AID 1170); conditions: higher = more signal; note: test concentration not given here
[20] = A549 lung cancer cell viability effects, profiling panel, resazurin fluorescence, 24 h, PK04 Diversity Set (AID 1171); conditions: higher = more signal, called active from +8 up or from −8 down; note: test concentration not given here

In the case of `CCCCN1CC=CC23O[C@@H]4C=CCOC(=O)[C@@H]4[C@H]2C(=O)N(C(C)CO)[C@@H]3C1=O` (stereo not given in full), the z-score [1] is reported as -0.65 (inactive), the composite z-score [2] is reported as -0.045 and the z-score [3] is reported as 0.596 (inactive). The z-score [4] was -0.404 (inactive), the z-score [5] was 0.436 (inactive) and the z-score [6] was 0.111 (inactive). The z-score [7] was -0.163, the z-score [8] was 0.953 (inactive) and the z-score [9] was 0.56 (inactive). The z-score [10] was 1.51, the z-score [11] was -0.406 and the z-score [12] was 0.434. The z-score [13] was -0.208, the z-score [14] was 0.638 and the z-score [15] was 0.0934. The z-score [16] was -1.02, the z-score [17] was -1.98 (inactive) and the z-score [18] was -0.768. For the same compound, the z-score [19] was -0.0859 and the z-score [20] was -0.384 (inactive).
For `O=C1NCC(=O)N2[C@@H]1C[C@@H](C(=O)O)[C@H]2c1ccc(O)cc1`, the z-score [1] was 0.533 (inactive), the composite z-score [2] was 0.138 and the z-score [3] was 2.73 (inactive). For the same compound, the z-score [4] was 0.328 (inactive), the z-score [5] was -3.02 (inactive) and the z-score [6] was -0.0173 (inactive). For the same compound, the z-score [7] was -0.174, the z-score [8] was -1.92 (inactive) and the z-score [9] was -0.822 (inactive). It also gave a z-score [10] of -1.29, a z-score [11] of 0.391 and a z-score [12] of -0.0074. For the same compound, the z-score [13] was -0.084, the z-score [14] was -2.79 and the z-score [15] was -0.0676. For the same compound, the z-score [16] was 0.429, the z-score [17] was -0.799 (inactive) and the z-score [18] was 0.233. For the same compound, the z-score [19] was -0.775 and the z-score [20] was 0.249 (inactive).
With `CC(=O)n1cc(C(O)C2C=CC3C(=O)N(c4ccccc4)C(=O)C3N2Nc2ccccc2)c2ccccc21` (stereo not given) the z-score [1] was -1.45 (inactive), the composite z-score [2] was 0.681 and the z-score [3] was 20.1 (active). For the same compound, the z-score [4] was 2.76 (inactive), the z-score [5] was 1.12 (inactive) and the z-score [6] was -0.568 (inactive). The z-score [7] was 1.32, the z-score [8] was -3.07 (inactive) and the z-score [9] was -4.86 (inactive). It also gave a z-score [10] of -4.68, a z-score [11] of -0.8 and a z-score [12] of 0.174. It also gave a z-score [13] of 0.374, a z-score [14] of -1.06 and a z-score [15] of -1.19. The z-score [16] was -2.16, the z-score [17] was -0.349 (inactive) and the z-score [18] was -0.502. For the same compound, the z-score [19] was -0.969 and the z-score [20] was -1.05 (inactive).
In the case of `COCCOC(=O)N1C(=O)[C@@]2(c3cc(C#CCNC(N)=O)ccc31)[C@H](C(=O)N1CCCCCCC1)[C@H]1C(=O)O[C@H](c3ccccc3)[C@H](c3ccccc3)N1[C@@H]2c1ccc(O)cc1`, the z-score [1] is reported as -0.455 (inactive), the composite z-score [2] is reported as -0.0945 and the z-score [3] is reported as -0.0508 (inactive). For the same compound, the z-score [4] was -0.164 (inactive), the z-score [5] was -0.271 (inactive) and the z-score [6] was 0.0404 (inactive). For the same compound, the z-score [7] was 0.0746, the z-score [8] was 2.56 (inactive) and the z-score [9] was 0.475 (inactive). The z-score [10] was 1.73, the z-score [11] was 0.614 and the z-score [12] was -0.369. For the same compound, the z-score [13] was -0.395, the z-score [14] was -0.787 and the z-score [15] was 0.337. The z-score [16] was -2.08, the z-score [17] was -0.379 (inactive) and the z-score [18] was -0.216. For the same compound, the z-score [19] was 0.444 and the z-score [20] was -0.171 (inactive).
For `C=C(COC)/C(=C/C[C@@H](OC(=O)c1ccncc1)c1ccc(CO)o1)c1cnc2ccccc2c1`, the z-score [1] was 0.149 (inactive), the composite z-score [2] was 0.471 and the z-score [3] was 4.66 (inactive). The z-score [4] was 1.24 (inactive), the z-score [5] was 1 (inactive) and the z-score [6] was 0.234 (inactive). For the same compound, the z-score [7] was -0.188, the z-score [8] was -0.627 (inactive) and the z-score [9] was -1.24 (inactive). It also gave a z-score [10] of -1.54, a z-score [11] of -0.308 and a z-score [12] of 0.513. For the same compound, the z-score [13] was -0.607, the z-score [14] was -0.164 and the z-score [15] was 0.575. For the same compound, the z-score [16] was -0.65, the z-score [17] was 0.654 (inactive) and the z-score [18] was 0.0268. The z-score [19] was -0.151 and the z-score [20] was 0.331 (inactive).
For `CCOC(=O)C1=C[C@@H](c2ccccc2)N(S(=O)(=O)c2ccc(C)cc2)[C@H]1c1cccc(Cl)c1`, the z-score [1] was -1.29 (inactive), the composite z-score [2] was 0.409 and the z-score [3] was 1.57 (inactive). For the same compound, the z-score [4] was 1.24 (inactive), the z-score [5] was -0.276 (inactive) and the z-score [6] was 0.805 (inactive). The z-score [7] was -0.645, the z-score [8] was 0.14 (inactive) and the z-score [9] was -0.143 (inactive). The z-score [10] was 0.0576, the z-score [11] was -1.17 and the z-score [12] was 0.452. It also gave a z-score [13] of -1.71, a z-score [14] of -1.33 and a z-score [15] of -1.48. For the same compound, the z-score [16] was 2.04, the z-score [17] was -0.591 (inactive) and the z-score [18] was 0.754. The z-score [19] was 0.648 and the z-score [20] was 0.776 (inactive).
In the case of `CC(C)C[C@@H]1NC(=O)[C@H]2C[C@@H](C(=O)NCCCCCC[N+](C)(C)C)[C@@H](c3cccc(OCCO)c3)N2C1=O`, the z-score [1] is reported as 0.898 (inactive), the composite z-score [2] is reported as -0.64 and the z-score [3] is reported as 6.18 (inactive). The z-score [4] was 0.596 (inactive), the z-score [5] was 0.853 (inactive) and the z-score [6] was 0.251 (inactive). For the same compound, the z-score [7] was -0.214, the z-score [8] was 1.67 (inactive) and the z-score [9] was 0.95 (inactive). It also gave a z-score [10] of 1.3, a z-score [11] of -0.53 and a z-score [12] of 0.282. It also gave a z-score [13] of 0.0659, a z-score [14] of -0.804 and a z-score [15] of -0.0361. For the same compound, the z-score [16] was -0.474, the z-score [17] was 0.0908 (inactive) and the z-score [18] was -0.271. For the same compound, the z-score [19] was -0.34 and the z-score [20] was 1.24 (inactive).
In the case of `O=C1c2ccccc2[C@](Cc2ccccc2I)(C(=O)NCCN2CCOCC2)[C@H](c2ccc(CO)cc2)N1Cc1ccccc1`, the z-score [1] is reported as -0.381 (inactive), the composite z-score [2] is reported as 0.641 and the z-score [3] is reported as 4.18 (inactive). For the same compound, the z-score [4] was 0.815 (inactive), the z-score [5] was -0.188 (inactive) and the z-score [6] was 0.352 (inactive). For the same compound, the z-score [7] was -0.0041, the z-score [8] was 0.744 (inactive) and the z-score [9] was 0.91 (inactive). For the same compound, the z-score [10] was 0.665, the z-score [11] was -0.0426 and the z-score [12] was 0.193. For the same compound, the z-score [13] was 1.14, the z-score [14] was 0.211 and the z-score [15] was -0.347. The z-score [16] was 0.642, the z-score [17] was 0.421 (inactive) and the z-score [18] was 0.231. For the same compound, the z-score [19] was -0.462 and the z-score [20] was 0.0188 (inactive).
For `COc1ccc([Si](C)(C)[C@@H]2[C@@H](CC(=O)N3CCC[C@H]3CO)O[C@]3(C(=O)N(Cc4ccc(N5C(=O)c6cccc7cccc5c67)cc4)c4ccccc43)[C@H]2C)cc1`, the z-score [1] was 1.13 (inactive), the composite z-score [2] was -0.0984 and the z-score [3] was 5.77 (inactive). For the same compound, the z-score [4] was 1.71 (inactive), the z-score [5] was 1.06 (inactive) and the z-score [6] was 0.918 (inactive). The z-score [7] was 0.486, the z-score [8] was 3.1 (inactive) and the z-score [9] was 1.37 (inactive). It also gave a z-score [10] of 4.38, a z-score [11] of -1.22 and a z-score [12] of 1.43. It also gave a z-score [13] of -2.94, a z-score [14] of -2.75 and a z-score [15] of -4.35. The z-score [16] was -1.18, the z-score [17] was -0.209 (inactive) and the z-score [18] was -1.01. For the same compound, the z-score [19] was -2.21 and the z-score [20] was -3.19 (inactive).
